# Assay results: publication PMC11006913
# Experiments:
# Test in all cases: PBM; 200 nM protein, PBS
# Conditions in all cases: dsDNA, one strand shown
# ALX3 [1] = target: ALX3 (Homo sapiens, UniProt O95076 139-225)
# HOXD13 = HOXD13 (Homo sapiens, UniProt P35453 263-343, T313A)
# PAX4 = target: T1, PAX4 (Homo sapiens, UniProt O43316 9-242, F177Y)
# T1 sequence: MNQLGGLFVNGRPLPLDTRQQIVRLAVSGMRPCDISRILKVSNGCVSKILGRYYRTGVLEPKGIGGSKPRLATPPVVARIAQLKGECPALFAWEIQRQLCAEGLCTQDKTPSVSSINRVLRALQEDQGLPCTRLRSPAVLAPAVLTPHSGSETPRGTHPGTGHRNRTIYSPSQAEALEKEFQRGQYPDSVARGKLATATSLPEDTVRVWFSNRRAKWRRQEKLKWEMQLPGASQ
# PROP1 [2] = target: PROP1 (Homo sapiens, UniProt O75360 56-141)
# PROP1 (Homo sapiens, UniProt O75360 56-141), sequence (O75360 56-141): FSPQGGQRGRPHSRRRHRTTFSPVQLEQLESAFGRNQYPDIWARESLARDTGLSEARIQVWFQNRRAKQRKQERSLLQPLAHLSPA
# NKX2-4 = target: T2, NKX2-4 (Homo sapiens, UniProt Q9H2Z4 175-261, R246Q)
# T2 sequence: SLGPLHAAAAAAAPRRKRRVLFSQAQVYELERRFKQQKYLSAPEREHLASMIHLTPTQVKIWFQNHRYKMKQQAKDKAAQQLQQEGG
# PROP1 [3] = target: PROP1 (Homo sapiens, UniProt O75360 56-141, R99H)
# PROP1 (Homo sapiens, UniProt O75360 56-141, R99H), sequence (O75360 56-141 R99H): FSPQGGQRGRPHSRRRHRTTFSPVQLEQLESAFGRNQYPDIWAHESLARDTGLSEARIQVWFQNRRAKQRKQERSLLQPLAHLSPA
# PROP1 [4] = target: PROP1 (Homo sapiens, UniProt O75360 56-141, F88S)
# PROP1 (Homo sapiens, UniProt O75360 56-141, F88S), sequence (O75360 56-141 F88S): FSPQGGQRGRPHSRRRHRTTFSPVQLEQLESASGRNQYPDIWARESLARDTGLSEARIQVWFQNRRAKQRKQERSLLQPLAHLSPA
# VAX1 [5] = target: VAX1 (Homo sapiens, UniProt Q5SQQ9 86-172)
# VAX1 (Homo sapiens, UniProt Q5SQQ9 86-172), sequence (Q5SQQ9 86-172): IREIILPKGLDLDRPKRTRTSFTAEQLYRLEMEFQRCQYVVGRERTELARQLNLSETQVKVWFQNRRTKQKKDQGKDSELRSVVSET
# VAX1 [6] = target: VAX1 (Homo sapiens, UniProt Q5SQQ9 86-172, T142I)
# VAX1 (Homo sapiens, UniProt Q5SQQ9 86-172, T142I), sequence (Q5SQQ9 86-172 T142I): as the sequence (Q5SQQ9 86-172) above, with T57I counted along it
# VAX1 [7] = target: VAX1 (Homo sapiens, UniProt Q5SQQ9 86-172, K157R)
# VAX1 (Homo sapiens, UniProt Q5SQQ9 86-172, K157R), sequence (Q5SQQ9 86-172 K157R): as the sequence (Q5SQQ9 86-172) above, with K72R counted along it
# ALX3 [8] = target: ALX3 (Homo sapiens, UniProt O95076 139-225, N203S)
# ALX3 (Homo sapiens, UniProt O95076 139-225, N203S), sequence (O95076 139-225 N203S): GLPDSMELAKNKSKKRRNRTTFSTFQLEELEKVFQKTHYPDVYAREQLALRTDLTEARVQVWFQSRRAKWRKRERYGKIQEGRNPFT
# ALX3 (Homo sapiens, UniProt O95076 139-225), sequence (O95076 139-225): as the sequence (O95076 139-225 N203S) above, with S65N counted along it
# HOXD13, sequence (P35453 263-343 T313A): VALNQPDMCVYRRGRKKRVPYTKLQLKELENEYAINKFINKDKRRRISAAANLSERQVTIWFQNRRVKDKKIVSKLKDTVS
sequence,measurement,setting,value
CATATTGA,binding signal,ALX3 [1],"9.37 upbm affinity estimate (log intensity, higher = more binding, comparable within an allelic series)"
GATATGGA,binding signal,ALX3 [1],"9.24 upbm affinity estimate (log intensity, higher = more binding, comparable within an allelic series)"
CACATAAA,binding signal,HOXD13,"11.6 upbm affinity estimate (log intensity, higher = more binding, comparable within an allelic series)"
ATAATTCG,binding signal,PAX4,"11 upbm affinity estimate (log intensity, higher = more binding, comparable within an allelic series)"
AATAGTCC,binding signal,PROP1 [2],"8.13 upbm affinity estimate (log intensity, higher = more binding, comparable within an allelic series)"
ACTATTAT,binding signal,ALX3 [1],"10.4 upbm affinity estimate (log intensity, higher = more binding, comparable within an allelic series)"
ATTGTGAG,binding signal,PROP1 [2],"8.01 upbm affinity estimate (log intensity, higher = more binding, comparable within an allelic series)"
TCCTTAGA,binding signal,ALX3 [1],"8.33 upbm affinity estimate (log intensity, higher = more binding, comparable within an allelic series)"
AACAATCC,binding signal,PROP1 [2],"7.92 upbm affinity estimate (log intensity, higher = more binding, comparable within an allelic series)"
AACAAGTG,binding signal,NKX2-4,"12.9 upbm affinity estimate (log intensity, higher = more binding, comparable within an allelic series)"
ACTCTTGA,binding signal,NKX2-4,"12.9 upbm affinity estimate (log intensity, higher = more binding, comparable within an allelic series)"
TAATACTA,binding signal,ALX3 [1],"10.2 upbm affinity estimate (log intensity, higher = more binding, comparable within an allelic series)"
GGAACGCC,binding signal,PROP1 [2],"6.7 upbm affinity estimate (log intensity, higher = more binding, comparable within an allelic series)"
same,binding signal,PROP1 [3],"6.87 upbm affinity estimate (log intensity, higher = more binding, comparable within an allelic series)"
same,binding signal,PROP1 [4],"6.68 upbm affinity estimate (log intensity, higher = more binding, comparable within an allelic series)"
GCCATGGC,binding signal,PROP1 [2],"6.94 upbm affinity estimate (log intensity, higher = more binding, comparable within an allelic series)"
same,binding signal,PROP1 [3],"6.8 upbm affinity estimate (log intensity, higher = more binding, comparable within an allelic series)"
same,binding signal,PROP1 [4],"6.74 upbm affinity estimate (log intensity, higher = more binding, comparable within an allelic series)"
AAATACAT,binding signal,PROP1 [2],"8.5 upbm affinity estimate (log intensity, higher = more binding, comparable within an allelic series)"
same,binding signal,PROP1 [3],"7.91 upbm affinity estimate (log intensity, higher = more binding, comparable within an allelic series)"
GTAATAAC,binding signal,ALX3 [1],"10.7 upbm affinity estimate (log intensity, higher = more binding, comparable within an allelic series)"
ATTTCCTA,binding signal,PROP1 [2],"7.97 upbm affinity estimate (log intensity, higher = more binding, comparable within an allelic series)"
ATCATATA,binding signal,PAX4,"10.6 upbm affinity estimate (log intensity, higher = more binding, comparable within an allelic series)"
AAAATGGG,binding signal,PROP1 [2],"7.94 upbm affinity estimate (log intensity, higher = more binding, comparable within an allelic series)"
CCCGACAC,binding signal,PROP1 [2],"6.59 upbm affinity estimate (log intensity, higher = more binding, comparable within an allelic series)"
same,binding signal,PROP1 [3],"6.79 upbm affinity estimate (log intensity, higher = more binding, comparable within an allelic series)"
same,binding signal,VAX1 [5],"6.71 upbm affinity estimate (log intensity, higher = more binding, comparable within an allelic series)"
same,binding signal,PROP1 [4],"6.7 upbm affinity estimate (log intensity, higher = more binding, comparable within an allelic series)"
same,binding signal,VAX1 [6],"6.92 upbm affinity estimate (log intensity, higher = more binding, comparable within an allelic series)"
same,binding signal,VAX1 [7],"6.92 upbm affinity estimate (log intensity, higher = more binding, comparable within an allelic series)"
AATTCCGA,binding signal,PROP1 [2],"8.08 upbm affinity estimate (log intensity, higher = more binding, comparable within an allelic series)"
same,binding signal,PROP1 [3],"7.85 upbm affinity estimate (log intensity, higher = more binding, comparable within an allelic series)"
GCGGACGC,binding signal,PROP1 [2],"6.53 upbm affinity estimate (log intensity, higher = more binding, comparable within an allelic series)"
same,binding signal,PROP1 [3],"6.66 upbm affinity estimate (log intensity, higher = more binding, comparable within an allelic series)"
same,binding signal,PROP1 [4],"6.56 upbm affinity estimate (log intensity, higher = more binding, comparable within an allelic series)"
ATTATGTG,binding signal,PAX4,"10.9 upbm affinity estimate (log intensity, higher = more binding, comparable within an allelic series)"
GCATTACA,binding signal,PROP1 [2],"8.11 upbm affinity estimate (log intensity, higher = more binding, comparable within an allelic series)"
same,binding signal,PROP1 [3],"7.66 upbm affinity estimate (log intensity, higher = more binding, comparable within an allelic series)"
AAGAATAT,binding signal,PROP1 [2],"8.06 upbm affinity estimate (log intensity, higher = more binding, comparable within an allelic series)"
TTACTCAA,binding signal,PROP1 [2],"8.57 upbm affinity estimate (log intensity, higher = more binding, comparable within an allelic series)"
same,binding signal,PROP1 [3],"7.91 upbm affinity estimate (log intensity, higher = more binding, comparable within an allelic series)"
same,binding signal,VAX1 [5],"9.78 upbm affinity estimate (log intensity, higher = more binding, comparable within an allelic series)"
same,binding signal,PROP1 [4],"7.39 upbm affinity estimate (log intensity, higher = more binding, comparable within an allelic series)"
same,binding signal,VAX1 [6],"9.49 upbm affinity estimate (log intensity, higher = more binding, comparable within an allelic series)"
same,binding signal,VAX1 [7],"9.35 upbm affinity estimate (log intensity, higher = more binding, comparable within an allelic series)"
ATGCCAGC,binding signal,PROP1 [2],"6.71 upbm affinity estimate (log intensity, higher = more binding, comparable within an allelic series)"
same,binding signal,PROP1 [3],"6.77 upbm affinity estimate (log intensity, higher = more binding, comparable within an allelic series)"
same,binding signal,PROP1 [4],"6.73 upbm affinity estimate (log intensity, higher = more binding, comparable within an allelic series)"
CCAAACAA,binding signal,ALX3 [1],"8.78 upbm affinity estimate (log intensity, higher = more binding, comparable within an allelic series)"
TGAGATAA,binding signal,ALX3 [1],"9.8 upbm affinity estimate (log intensity, higher = more binding, comparable within an allelic series)"
CTTATAAC,binding signal,ALX3 [1],"9.51 upbm affinity estimate (log intensity, higher = more binding, comparable within an allelic series)"
GGTTGTTA,binding signal,ALX3 [1],"9.57 upbm affinity estimate (log intensity, higher = more binding, comparable within an allelic series)"
same,binding signal,ALX3 [8],"8.28 upbm affinity estimate (log intensity, higher = more binding, comparable within an allelic series)"
AATACTAC,binding signal,PROP1 [2],"7.84 upbm affinity estimate (log intensity, higher = more binding, comparable within an allelic series)"
ATAACATA,binding signal,ALX3 [1],"9.54 upbm affinity estimate (log intensity, higher = more binding, comparable within an allelic series)"
TAAAAGTA,binding signal,ALX3 [1],"9.06 upbm affinity estimate (log intensity, higher = more binding, comparable within an allelic series)"
TGTAGTAA,binding signal,PROP1 [2],"8.45 upbm affinity estimate (log intensity, higher = more binding, comparable within an allelic series)"
same,binding signal,PROP1 [3],"8 upbm affinity estimate (log intensity, higher = more binding, comparable within an allelic series)"
CGCGAACC,binding signal,PROP1 [2],"6.6 upbm affinity estimate (log intensity, higher = more binding, comparable within an allelic series)"
same,binding signal,PROP1 [3],"6.67 upbm affinity estimate (log intensity, higher = more binding, comparable within an allelic series)"
same,binding signal,PROP1 [4],"6.71 upbm affinity estimate (log intensity, higher = more binding, comparable within an allelic series)"
GACGACAA,binding signal,PROP1 [2],"7.4 upbm affinity estimate (log intensity, higher = more binding, comparable within an allelic series)"
ACACTCGA,binding signal,NKX2-4,"12.9 upbm affinity estimate (log intensity, higher = more binding, comparable within an allelic series)"
ATAGAAAA,binding signal,ALX3 [1],"8.94 upbm affinity estimate (log intensity, higher = more binding, comparable within an allelic series)"
AGTTAGAG,binding signal,PROP1 [2],"7.87 upbm affinity estimate (log intensity, higher = more binding, comparable within an allelic series)"
ATCAAGTA,binding signal,NKX2-4,"12.9 upbm affinity estimate (log intensity, higher = more binding, comparable within an allelic series)"
AAAAATAA,binding signal,ALX3 [1],"9.76 upbm affinity estimate (log intensity, higher = more binding, comparable within an allelic series)"
ATTGTCTC,binding signal,PROP1 [2],"7.7 upbm affinity estimate (log intensity, higher = more binding, comparable within an allelic series)"
ATTACTAA,binding signal,PROP1 [2],"9.85 upbm affinity estimate (log intensity, higher = more binding, comparable within an allelic series)"
same,binding signal,PROP1 [3],"9.4 upbm affinity estimate (log intensity, higher = more binding, comparable within an allelic series)"
same,binding signal,PROP1 [4],"7.62 upbm affinity estimate (log intensity, higher = more binding, comparable within an allelic series)"
